# Results filed as inconclusive are left out. Entries that show only a call come without a potency. Active and inactive are the calls of the source. Calls follow the shape of the dose curve; as a rule, active = well fitted curve in the direction sought with a large enough effect; inconclusive = small, poorly fitted or top-dose-only effect, or another doubt; inactive = no such curve, though single readings can be large; an effect the other way counts as inactive or inconclusive.
# Columns and labels:
# [1] = biological target: Luciferin 4-monooxygenase (Photinus pyralis) (UniProt P08659); assay: Biochemical firefly luciferase enzyme assay for NPC (AID 624030); also: nearly all actives have a fitted effect of over 70% in size; also: potency is read from the fitted curve at half-maximal effect
# Method in brief: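 Counter-screen for direct inhibition of the luciferase enzyme by approved-drug library compounds, run at 10 nM enzyme in 50 mM Tris acetate (final). Luminescence was read within 5 min of enzyme-buffer addition and normalized to PTC124 versus DMSO (0%).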
# [2] = S16 Schwann cell viability assay (CellTiter-Glo assay) (AID 624031);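 also: cellular ATP luminescence as a viability measure; series mostly up to about 58 µM; nearly all actives have a fitted effect of over 70% in size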
# Method in brief: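 Native S16 Schwann cells (rat), serum-containing medium, overnight attachment then 24 h drug exposure at 37 °C/5% CO2. CellTiter-Glo ATP signal; normalized to cell-free and vehicle wells.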
# [3] = S16 Schwann cell PMP22 intronic element firefly luciferase assay (AID 624032); also: nearly all actives have a fitted effect of over 30% in size; also: potency is read from the fitted curve at half-maximal effect
# Method in brief: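 Rat S16 Schwann cells stably carrying a PMP22 intronic element-driven Fluc reporter were seeded overnight, then exposed to compounds for 24 h at 37 °C. Luminescence was normalized to PTC124 (positive control) and DMSO (0% activity).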
# Luciferin 4-monooxygenase (Photinus pyralis), sequence (P08659 whole entry, looked up): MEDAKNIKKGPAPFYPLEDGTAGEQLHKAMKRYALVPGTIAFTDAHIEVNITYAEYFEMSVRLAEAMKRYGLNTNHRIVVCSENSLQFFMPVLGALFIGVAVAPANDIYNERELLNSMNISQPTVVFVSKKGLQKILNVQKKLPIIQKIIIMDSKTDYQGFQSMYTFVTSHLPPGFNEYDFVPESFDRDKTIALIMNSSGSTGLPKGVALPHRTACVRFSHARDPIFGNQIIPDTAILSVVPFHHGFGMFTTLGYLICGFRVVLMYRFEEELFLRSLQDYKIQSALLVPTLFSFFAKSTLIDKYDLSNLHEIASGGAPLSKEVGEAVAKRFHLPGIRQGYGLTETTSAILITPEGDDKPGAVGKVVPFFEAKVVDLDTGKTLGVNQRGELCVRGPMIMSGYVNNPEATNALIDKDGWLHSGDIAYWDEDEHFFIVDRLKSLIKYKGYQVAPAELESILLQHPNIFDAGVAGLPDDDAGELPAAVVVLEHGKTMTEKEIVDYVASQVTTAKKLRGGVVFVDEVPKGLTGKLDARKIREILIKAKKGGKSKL
SMILES,Potency [1],Potency [2],Potency [3]
CCCCC[C@H](O)/C=C/[C@@H]1[C@H]2C/C(=C/CCCC(=O)O)O[C@H]2C[C@H]1O,inactive,inactive,inactive
CC(=O)[C@H]1CC[C@H]2[C@@H]3C=CC4=CC(=O)CC[C@@]4(C)[C@H]3CC[C@]12C,inactive,inactive,
CC1CC(O)CC(C)(C)C1 (stereo unspecified),inactive,inactive,inactive
CCN(CC)C(=O)c1cccnc1,inactive,inactive,inactive
CC(C)c1ncc([N+](=O)[O-])n1C,inactive,inactive,inactive
FCOC(C(F)(F)F)C(F)(F)F,inactive,inactive,inactive
C=CCOc1ccc(CC(=O)O)cc1Cl,inactive,inactive,inactive
CNC(=O)[C@H](Cc1c[nH]c2ccccc12)NC(=O)[C@@H](CC(=O)NO)CC(C)C,inactive,inactive,inactive
O=C(O)C1=C(CSc2nnnn2CS(=O)(=O)O)CS[C@@H]2[C@H](NC(=O)[C@H](O)c3ccccc3)C(=O)N12,inactive,inactive,inactive
CC1=C(/C=C/C(C)=C/C=C/C(C)=C/C(=O)Oc2c(C)c(C)c3c(c2C)CC[C@@](C)(CCC[C@H](C)CCC[C@H](C)CCCC(C)C)O3)C(C)(C)CCC1,inactive,inactive,5.73 µM (active)
CCCCCCCCCCCCCCCCCC[N+](C)(C)CCC[Si](OC)(OC)OC,inactive,inactive,
CCc1ncnc2cc(OC)c(OC)cc12,inactive,inactive,inactive
CC1CCCCN1CCCOC(=O)c1ccccc1 (stereo unspecified),inactive,inactive,inactive
COc1ccc(/C=C/C(=O)OCCC(C)C)cc1,11.4 µM (active),inactive,inactive
CN1C(=O)OC(C)(C)C1=O,inactive,inactive,inactive
C=CC[C@@H]1/C=C(\C)C[C@H](C)C[C@H](OC)[C@H]2O[C@@](O)(C(=O)C(=O)N3CCCC[C@H]3C(=O)O[C@H](/C(C)=C/[C@@H]3CC[C@@H](O)[C@H](OC)C3)[C@H](C)[C@@H](O)CC1=O)[C@H](C)C[C@@H]2OC,inactive,,
CC(=O)NCCCS(=O)(=O)O,inactive,inactive,
CC12CCC(C[N+](C)(CCC[N+](C)(C)C)C1)C2(C)C (stereo unspecified),inactive,,
CCOc1ccc(S(=O)(=O)O)c2cccnc12,inactive,inactive,inactive
O=C(O[C@H]1CN2CCC1CC2)N1CCc2ccccc2[C@@H]1c1ccccc1,inactive,inactive,

SMILES,Potency [1],Potency [2],Potency [3]
CC1CC(OC(=O)C(O)c2ccccc2)CC(C)(C)C1 (stereo unspecified),inactive,inactive,inactive
CCC(=O)c1ccc2c(c1)N(CCCN1CCN(CCO)CC1)c1ccccc1S2,inactive,,
CCSc1ccc2c(c1)N(CCCN1CCN(C)CC1)c1ccccc1S2,inactive,inactive,inactive
N=C(N)c1ccc(/C=C/c2ccc(C(=N)N)cc2O)cc1,inactive,inactive,
OCC1(CO)COC(C(Cl)(Cl)Cl)OC1,inactive,inactive,inactive
CCN(CC)C(=S)S,inactive,,
COc1ccc(C[C@H](C)NC[C@@H](O)c2ccc(O)c(NC=O)c2)cc1,inactive,,
Cc1ncc(C[n+]2csc(CCO)c2C)c(N)n1,inactive,inactive,
NCC[C@H](O)C(=O)N[C@@H]1C[C@H](N)[C@@H](O[C@H]2O[C@H](CN)[C@@H](O)[C@H](O)[C@H]2O)[C@H](O)[C@H]1O[C@H]1O[C@H](CO)[C@@H](O)[C@H](N)[C@H]1O,inactive,inactive,
O=C(O)COc1ccccc1/C=N/NC(=O)c1ccncc1,inactive,inactive,inactive
CC(=O)N[C@@H](C=O)[C@@H](O)[C@H](O)[C@H](O)CO,inactive,,
CCCCCCCCCCCCCC(=O)OCC(COP(=O)([O-])OCC[N+](C)(C)C)OC(=O)CCCCCCCCCCCCC (stereo unspecified),inactive,inactive,
Cc1cccc(C)c1NC(=O)C1CCCCN1C (stereo unspecified),inactive,inactive,inactive
CCC(C)[C@@H](N)C(=O)O (stereo partly specified),inactive,inactive,inactive
O=P(O)(O)OP(=O)(O)O,inactive,inactive,1.81 µM (active)
FC(F)OC(Cl)C(F)(F)F (stereo unspecified),inactive,inactive,inactive
FC(F)(F)COCC(F)(F)F,inactive,inactive,inactive
COc1ccc(C(=O)CCC(=O)O)c2ccccc12,inactive,inactive,
NCC[C@H](O)C(=O)N[C@@H]1C[C@H](N)[C@@H](O[C@H]2O[C@H](CN)CC[C@H]2N)[C@H](O)[C@H]1O[C@H]1O[C@H](CO)[C@@H](O)[C@H](N)[C@H]1O,inactive,inactive,inactive
